LmPK inhibitor = blocks Leishmania mexicana pyruvate kinase activity; purified LmPK, Kinase-Glo ATP luminescence, 1 h; Potency, µM (highest dose often 57.5 µM), inactives show top-dose activity change, negative = inhibition, hits mostly inhibitors; hit rate 0.37% among 290,000; also: % is scaled to controls: 0 for no effect and ±100 for the full control effect
Target sequence (Q27686 whole entry, looked up): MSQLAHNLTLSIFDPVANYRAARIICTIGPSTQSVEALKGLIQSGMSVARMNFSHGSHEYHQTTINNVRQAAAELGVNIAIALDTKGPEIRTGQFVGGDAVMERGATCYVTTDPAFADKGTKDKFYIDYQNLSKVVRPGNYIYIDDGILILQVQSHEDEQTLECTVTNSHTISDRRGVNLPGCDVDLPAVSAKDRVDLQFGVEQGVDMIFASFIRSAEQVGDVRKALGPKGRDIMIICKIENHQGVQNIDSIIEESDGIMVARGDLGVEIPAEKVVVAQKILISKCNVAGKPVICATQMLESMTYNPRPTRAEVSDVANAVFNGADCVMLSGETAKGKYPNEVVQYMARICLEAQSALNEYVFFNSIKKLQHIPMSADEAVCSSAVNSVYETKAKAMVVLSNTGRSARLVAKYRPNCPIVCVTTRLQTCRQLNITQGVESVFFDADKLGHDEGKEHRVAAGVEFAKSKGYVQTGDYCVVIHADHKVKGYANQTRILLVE
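0.1 nM LmPK, 0.5 mM PEP, 0.1 mM ADP; 50 mM imidazole pH 7.2, 7 mM MgCl2, 50 mM KCl; 1 h RT. Kinase-Glo luminescence readout, normalized to no-enzyme (full inhibition) and uninhibited wells.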
Sm TGR inh = blocks Schistosoma mansoni thioredoxin glutathione reductase; AID 485364; purified TGR, DTNB reduction, TNB absorbance 405 nm; Potency, µM (series often up to 114 µM), inactives show at the highest dose activity change, negative = inhibition, usual class: inhibitors; hit rate 3% among 360,000; also: % is scaled to controls: 0 for no effect and ±100 for the full control effect; nearly all actives have a fitted effect of over 60% in size
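First, TGR (20 nM dispensed) and NADPH were mixed with compound. Second, a 15 min room-temperature incubation followed. Third, further NADPH and then DTNB were added to start the reaction. Finally, TNB absorbance was monitored kinetically.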
TbPYK inhibitor = T. brucei pyruvate kinase inhibition; Q57TT1; TbPYK enzyme, Kinase-Glo Plus ATP luminescence, 45 min; AID 624173; Potency, µM (titrated, usually from 76.8 µM), without a hit: at the highest dose activity, negative = inhibition, usual class: inhibitors; hit rate 0.12% among 410,000; also: % is scaled to controls: 0 for no effect and ±100 for the full control effect; nearly all actives have a fitted effect of over 50% in size
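ADP (130 uM final) triggers the TbPYK reaction after compound addition; incubation is 45 min at room temperature. Kinase-Glo Plus is then added and luminescence imaged. Normalized data are fitted to concentration-effect curves.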
NS1 function inh = blocks influenza NS1 protein function | hit rate 0.4% among 270,000 | AID 2326 | Potency, µM (series often up to 46.1 µM), without a hit: top-dose activity, positive = more growth; calls by dose curve; also: actives are rising curves; nearly all actives have a fitted effect of over 50% in size
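Recovery from NS1-induced slow growth read by OD600 in budding yeast switched to galactose assay medium (pH 6.0, -URA) at 1:100 dilution. Compound 23 nl per well; the matching strain lacking NS1 serves as control.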
SARS PLP yeast = inhibitors of SARS-CoV papain-like protease in yeast. S. cerevisiae expressing SARS-CoV PLpro, growth rescue. Potency, µM (highest dose often 32.9 µM), inactives show top-dose activity, positive = growth rescue, most hits filed as activators. hit rate 0.19% among 330,000; calls by dose curve; also: 0% is about no effect; nearly all actives have a fitted effect of over 55% in size
RE007 growth inh = less growth of the S. pombe RE007 Vpr strain; S. pombe RE007 Vpr strain, BacTiter-Glo ATP luminescence, 24 h; AID 651644; hit rate 0.21% among 360,000; Potency, µM (titrated, usually from 92.2 µM), for the others: at the highest dose activity change, negative = less growth, actives largely listed as inhibitors; active = well fitted falling curve with a large enough effect; inconclusive = small, poorly fitted or top-dose-only effect; inactive = no such curve, though single readings can be large or run the other way; also: % is scaled to controls: 0 for no effect and ±100 for the full control effect; nearly all actives have a fitted effect of over 50% in size
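Fission yeast RE007 carrying one integrated HIV-1 vpr copy, seeded at OD 0.01 in PMG+AL medium with 23 nL pinned compound. Grown 24 h at 30 degrees; viability read by BacTiter-Glo luminescence after 5 min.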
* = called active by the depositor; ? = inconclusive; nt = no result shown; [ ] = dose if it differs, or a comment. Most compounds without a hit are left out; they make up all but 3.3% or so of the library. Unless noted, calls follow the shape of the dose curve; as a rule, active = well fitted curve in the direction sought with a large enough effect; inconclusive = small, poorly fitted or top-dose-only effect, or another doubt; inactive = no such curve, though single readings can be large; an effect the other way counts as inactive or inconclusive. Potency is read from the fitted curve at half-maximal effect.

SMILES	LmPK inhibitor	Sm TGR inh	TbPYK inhibitor	NS1 function inh	SARS PLP yeast	RE007 growth inh
CC(c1ccccc1)C1CC(=O)N(CC(=O)O)C1=O (configuration not stated)	-1%	4%	1%	3%	3%	8%
Cc1ccc(CN(C)C(=O)c2cccc(S(=O)(=O)N3CCN(Cc4ccccc4)CC3)c2)o1	nt	?	0%	nt	-3%	-7%
CCOc1cc(C2C(C(=O)Nc3ccccc3)=C(C)Nc3ncnn32)cc(Br)c1O (configuration not stated)	nt	45µM*	-13%	nt	nt	nt
CCC(=O)Nc1ccc(SC#N)cc1C	-9%	10%	-1%	-3%	-32%	4%
Clc1ccc(N=c2ssnc2Cl)cc1	0%	?	25µM*	-51%	-91%	?
COc1ccccc1CCNC(=O)C(=O)NCC(c1cccs1)S(=O)(=O)c1ccc(F)cc1 (configuration not stated)	nt	-1%	-3%	nt	nt	nt
OCC1(CO)COC(C(Cl)(Cl)Cl)OC1	nt	nt	2%	nt	nt	nt
CCOC(=O)C1=C(CCl)NC(=O)NC1c1ccc2c(c1)OCO2 (configuration not stated)	-5%	8.9µM*	0%	6%	25%	-22%
Cc1ccc(S(=O)(=O)ON2C(=O)c3cccc4cccc(c34)C2=O)cc1	1%	-9%	-13%	14%	-18%	3%
CCN(CC)CC[n+]1ccc2c(C)c3[nH]c4ccccc4c3c(C)c2c1	nt	nt	nt	-10%	nt	nt
O=C(Cn1c(=O)n(Cc2ccco2)c(=O)c2c3c(sc21)CCCCC3)c1ccccc1	0%	35µM*	-2%	?	0%	-16%
Cc1ccc2[nH]c(=O)c3cc(C(=O)NCc4cccc(Cl)c4)sc3c2c1	nt	-10%	-6%	nt	nt	nt
CSc1oc(-c2ccco2)nc1S(=O)(=O)c1ccc(C)cc1	-4%	?	4%	8%	0%	-2%
Cc1ccccc1CNC(=O)C(=O)NCC(c1ccco1)S(=O)(=O)c1cccs1 (configuration not stated)	nt	?	-5%	nt	nt	nt
Cc1c(C(=O)Nc2cccc(C(F)(F)F)c2)sc2nc[nH]c(=O)c12	nt	-1%	-1%	nt	nt	nt
CCN1C(=NCc2cc(OC)c(OC)c(OC)c2)N[C@@H](c2cccc(F)c2)C(C(=O)OC)=C1C	-7%	-20%	nt	2%	8%	nt
Cc1sc2c(c1C)c(=O)n(-c1ccccc1)c(=O)n2CC(=O)c1ccc(Cl)cc1	nt	1%	-2%	nt	nt	nt
COc1ccc(OC)c(-n2c(-c3ccc(C)cc3)n[nH]c2=S)c1	2.5µM*	-4%	?	-10%	10%	-1%
O=[N+]([O-])c1c(Nc2cccc(O)c2)cc(Cl)c2nonc12	5%	0.35µM*	8%	-111%	-11%	-15%
Oc1c(Br)cc(Br)cc1-c1nc2ccccc2s1	nt	45µM*	-6%	nt	nt	nt
Cc1ccc(/C=C2/NC(=O)N(Cc3ccccc3)C2=O)o1	-4%	22µM*	?	-53%	-66%	45µM*
O=S(=O)(c1ccccc1)c1nc(-c2ccccc2F)oc1N1CCOCC1	nt	-12%	2%	nt	nt	nt
Cc1ccc(CNS(=O)(=O)c2cc3c(cc2Cl)NC(=O)CO3)o1	nt	32µM*	5%[15.4 µM]	nt	nt	nt
Cc1ccc(/C=C/C(=O)NCCc2c[nH]c3ccccc23)o1	-1%	14µM*	-22%	nt	-1%	7%
O=C(/C=C/c1ccco1)N(Cc1cccc(Br)c1)C1CCS(=O)(=O)C1 (configuration not stated)	2%	3.2µM*	-22%	8%	-4%	-6%
SMILES	LmPK inhibitor	Sm TGR inh	TbPYK inhibitor	NS1 function inh	SARS PLP yeast	RE007 growth inh
O=S(=O)(c1ccc(Br)s1)N1CCN(c2ccc(F)cc2)CC1	1%	25µM*	-5%	-2%	-1%	5%
Cc1ccc2c(c1)c1c(c(=O)n(-c3cccc(Cl)c3)c(=O)n1CC(=O)N1CCCC1)n2C	nt	7%	-3%	nt	nt	nt
C=C1CCN(Cc2ccccc2)S(=O)(=O)c2ccccc21	6%	-5%	2%	-6%	-1%	0%
CCOC(=O)N1CCN(CCC(=O)Nc2ccc(C)cc2)CC1	2%	-4%	2%	6%	1%	-4%
Oc1cccc2ccc(/C=C/c3cccs3)nc12	22µM*	0%	-9%	-208%	-19%	?
CCN(c1cccc(C)c1)C1C(=O)c2ccccc2N1C(C)=O (configuration not stated)	0%	22µM*	-6%	-2%	-2%	1%
N#CC(C#N)=C1NC2(CCCCC2)Cc2ccccc21	2%	1%	3%	-1%	-2%	30%
COc1ccc(-c2nc(S(=O)(=O)c3ccccc3)c(N3CCOCC3)o2)cc1	0%	40µM*	7%	-11%	13%	7%
CCC(=O)Nc1ncnc2ncn(C(=O)CC)c12	nt	nt	nt	3%	nt	nt
CCOC(=O)c1sc(N2C(=O)C(O)=C(C(=O)c3ccco3)C2c2ccc([N+](=O)[O-])cc2)nc1C (configuration not stated)	nt	nt	0%	nt	nt	-6%
Nc1cc(N)nc(SCCOc2ccccc2)n1	1%	5%	2%	-134%	-34%	1%
Cc1ccc(CCNC(=O)c2ccc3c(c2)N(Cc2ccc(F)cc2)CCS3)cc1	nt	-5%	-2%	nt	nt	nt
COc1ccc(CCNc2oc(COc3ccccc3F)nc2C#N)cc1OC	0%	?	-29%	-133%	-14%	24%
O=C(/C=C/Nc1ccccc1C(=O)O)c1cccs1	?	-4%	-1%	-20%	15%	15%
COC(=O)N1C(=O)[C@@](Cc2ccccc2)(c2ccccc2)N1C(=O)OC	-4%	3.5µM*	-17%	14%	-4%	-2%
O=C(/C=C/c1ccco1)Nc1nc(-c2ccc(F)c(F)c2)cs1	1%	40µM*	-1%	-1%	0%	13%
CCOc1ccc(NC(c2ccccn2)c2oc(CO)cc(=O)c2O)cc1 (configuration not stated)	2%	10µM*	-13%	1%	24%	-9%
CC1(C)OC(=O)C(=Cc2ccc(-c3ccc(Cl)c(C(=O)O)c3)o2)C(=O)O1	32%	-6%	16µM*	nt	5%	43%
Cc1nn(Cc2ccccc2)c2c1C(c1ccc(Cl)cc1)C(C#N)=C(N)O2 (configuration not stated)	3%	-32%	0%	-5%	12%	6%
COc1ccc(-c2cc(C(F)F)n3ncc(C(=O)n4ccnc4C)c3n2)cc1	2%	89µM*	-5%	7%	12%	0%
CC(C)CN(C[C@@H](O)[C@H](Cc1ccccc1)NC(=O)O[C@H]1CO[C@H]2OCC[C@H]21)S(=O)(=O)c1ccc(N)cc1	nt	nt	6%	nt	nt	nt
CCN(CC)c1ccc2nc3ccc(N)cc3[n+](-c3ccccc3)c2c1	nt	-31%	?	nt	-16%	22µM*
COc1cccc(C(=O)Nc2cccc(OC(C)=O)c2)c1	25µM*	-4%	-2%	-4%	-4%	-7%
CC(C)CCNC(=O)CN1C(=O)c2cccnc2Oc2ccccc21	nt	-4%	-9%	nt	nt	nt
CCOCCCn1c(SCC(=O)Nc2cc(C)ccc2C)nc2c(oc3ccccc32)c1=O	nt	3%	-6%	nt	nt	nt
CC(=O)O[C@H](C)OC(=O)[C@@H](C)c1ccc(-c2ccccc2)c(F)c1	nt	nt	-7%	nt	nt	nt

From PubChem BioAssay
